Molecules are shown by their SMILES. Several values for one entry are separate records, joined by “and”; a condition that tells them apart may be missing. Identical values can stand only once. Results filed as inconclusive are left out. Some structures have more than one record in an assay (separate samples or runs), and their calls can disagree. Activity calls are given as the source filed them. Unless noted, the call rests on the fitted dose curve; in most records, active means well fitted curve in the direction sought with a large enough effect in the repeat runs; inconclusive means weak or mixed curves; inactive means no such curve, though single readings can be large; an effect the other way counts as inactive or inconclusive.

The nature of assay [1]: qHTS assay to identify small molecule agonists of the RXR signaling pathway - cell viability counter screen (AID 1159529). Further: nearly all actives have a fitted effect of over 50% in size. Further: potency means the concentration at half of the fitted maximal effect. The procedure, abridged:
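Cell viability is measured by CellTiter-Glo luminescence, 30 min at room temperature, in wells already read for beta-lactamase. Engineered HEK 293T cells (RXR-alpha-UAS-bla) are dosed 16 hr at 37 C. Tetraoctyl ammonium bromide serves as positive control.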
(In qHTS, concentration-response curves come from the screen itself.)

Assay [2] in a line: qHTS assay to identify small molecule antagonists of the retinoid acid receptor (RAR) signaling pathway - cell viability counter screen (AID 1159551). Further: nearly all actives have a fitted effect of over 35% in size. The procedure, abridged: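 Seed C3RL4 cells; next day add compound, then retinol to 1 uM final; incubate 6 h at 37 C; add CellTiter-Glo; read luminescence after 30 min at RT.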
Assay [3] can be described thus: qHTS assay to identify small molecule antagonists of the estrogen related receptor (ERR) signaling pathway - cell viability counter screen (AID 1224818).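 Further: viability measured after 17.5 h of compound exposure.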 An outline of the steps: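 In the same ERR cell assay, compound-treated wells (17.5 h, 37 C) were multiplexed with a fluorogenic viability reagent, CellTiter-Fluor, read after 30 min to flag cytotoxic substances.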

The nature of assay [4]: qHTS assay to identify small molecule antagonists of the estrogen related receptor signaling pathway with the pleiotropic PPARgamma coactivator (PGC) cell viability counter screen (AID 1224822; further: potency means the concentration at half of the fitted maximal effect). An outline of the steps:
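Compounds in DMSO, with positive and negative controls, were applied to PGC/ERR cells (2,000/well) and left 17.5 h at 37 C before CellTiter-Fluor detection.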

A short description of assay [5]: qHTS assay to identify small molecule antagonists of the retinoic acid receptor (RAR) signaling pathway (AID 1159552; further: nearly all actives have a fitted effect of over 50% in size; further: potency means the concentration at half of the fitted maximal effect). The procedure, abridged:
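Quantitative HTS in C3RL4 RARE-luciferase reporter cells. Compounds were added with 1 uM (final) retinol; luminescence was read after 6 hr.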

Assay [6] in a line: qHTS assay to identify small molecule agonists of the retinoic acid receptor (RAR) signaling pathway (AID 1159553). Further: potency means the concentration at half of the fitted maximal effect. As to conditions: C3RL4 RARE luciferase reporter, agonist, 6 h; activation: at 73.3 µM (top of the series) unless noted. The procedure, abridged:
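Activation of retinol signaling was monitored via a RARE luciferase reporter in C3RL4 cells. After 6 hr compound treatment at 37 C, detection reagent was added for 30 min at room temperature before luminescence reading.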

Assay [7] is described as follows: qHTS assay to identify small molecule agonists of the estrogen related receptor (ERR) signaling pathway (AID 1224820). The text has this:
(§1) National Center for Advancing Translational Sciences [NCATS]
(§2) NIH Chemical Genomics Center [NCGC]
(§3) U.S. Environmental Protection Agency [EPA]
(§4) National Institutes of Environmental Health Sciences [NIEHS]
(§5) National Toxicology Program [NTP]
(§6) Estrogen related receptors (ERRs), the first orphan nuclear receptors discovered, play an important role in the control of cellular energy metabolism. ERRs are required for high-energy production in response to the environmental challenges. ERR-alpha was also identified as an adverse marker for breast cancer progression; ERR-alpha-positive tumors have a poor prognosis. To screen and to identify environmental compounds that perturb the ERR signaling pathways could provide valuable information for potential therapeutic or preventive measures in the treatment of metabolic disease. For identifying ERR agonists, ERR cell line (provided by NTP) has been used to screen LOPAC library.
The ERR cells were dispensed at 2,000 cells/5 ul/well in 1536-well white plates using a Multidrop dispenser. After the assay plates were incubated at a 37 C/5% CO2 incubator for 6 hours, 23 nL of compounds dissolved in DMSO, positive and negative controls or DMSO only was transferred to the assay plate by a pin tool. The plates were incubated at 37 C for 18 hours. 4 ul/well of One-Glo reagent was added into the assay plates using a Flying Reagent Dispenser. After 30 min incubation at room temperature, the luminescence intensity in the plates was measured using a ViewLux plate reader.

For assay [8], the system named is estrogen-related receptor alpha (ERRalpha) with PGC-1alpha coactivator, human. Put plainly: qHTS assay to identify small molecule antagonists of the estrogen related receptor signaling pathway with the pleiotropic PPARgamma coactivator (PGC) (AID 1224821; calls by dose curve; further: nearly all actives have a fitted effect of over 50% in size; further: potency means the concentration at half of the fitted maximal effect).
Source text: as §1, §2, §3, §4, §5
U.S. Food and Drug Administration [FDA]
as §6, with “environmental challenges. The pleiotropic PPARgamma coactivator (PGC) is a major partner of ERR and a key regulator in energy homeostasis. Together they have been implicated in the etiology of metabolic disorders such as Type 2 diabetes and metabolic syndrome. ERR-alpha was” for “environmental challenges. ERR-alpha was”, “the ERR and PGC/ERR signaling pathways” for “the ERR signaling pathways”, “For identifying PGC/ERR antagonists, PGC/ERR cell line” for “For identifying ERR agonists, ERR cell line”
Tox21 Assay Protocol Summary:
The PGC/ERR cells were dispensed at 2,000 cells/5 ul/well in 1536-well white plates using a Multidrop dispenser. After the assay plates were incubated at a 37 C/5% CO2 incubator for 6 hours, 23 nL of compounds dissolved in DMSO, positive and negative controls or DMSO only was transferred to the assay plate by a pin tool. The plates were incubated at 37 C for 18 hours. 4 ul/well of One-Glo reagent was added into the assay plates using a Flying Reagent Dispenser. After 30 min incubation at room temperature, the luminescence intensity in the plates was measured using a ViewLux plate reader.

Assay [9] is described as follows: qHTS assay to identify small molecule antagonists of the estrogen related receptor (ERR) signaling pathway (AID 1224819; further: nearly all actives have a fitted effect of over 50% in size; further: potency means the concentration at half of the fitted maximal effect). The procedure, abridged: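 qHTS in ERR cells, 2,000/well, 1536 format. Cpd (DMSO) added after 6 h settle, 18 h 37 C. One-Glo luminescence, 30 min RT.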
A short description of assay [10]: qHTS assay to identify small molecule agonists of the estrogen related receptor signaling pathway with the pleiotropic PPARgamma coactivator (PGC) (AID 1224823). The procedure, abridged:
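PGC/ERR reporter cells were seeded, rested 6 h at 37 C/5% CO2, then exposed to compounds in DMSO by pin transfer for 18 h at 37 C. Luciferase activity was read as luminescence after One-Glo reagent and 30 min at room temperature.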

Take `NC(=O)c1ncn([C@@H]2O[C@H](CO)[C@@H](O)[C@H]2O)n1`: the Potency entry in [1], in [2] and in [4] was “inactive” throughout. Further, the outcome in assay [3] was inactive.

On to `Nc1nc(N)c2nc(-c3ccccc3)c(N)nc2n1`, for which the Potency entry in assay [1], in assay [2], in assay [5], in assay [8] and in assay [4] was “inactive” each time. For the same compound, the Potency in [6] was 17.4 µM (active) and inactive. Further, the compound was called inactive in [3] and in assay [7].

For `C=C(C)CC(C)(C)C`, the Potency entry in [1], in assay [2], in assay [5] and in assay [6] was “inactive” each time.

With `COc1c(Cl)ccc(Cl)c1C(=O)O`, the Potency entry in assay [1], in assay [2], in assay [5] and in [6] was “inactive” each time.

As for `CC(=O)OC(C)(C)C1CC=C(C)CC1` (stereo not drawn), the Potency result in [1], in assay [2], in assay [5] and in assay [6] was “inactive” throughout.

As for `CC(C)=CCC/C(C)=C/C=O`, the Potency result in [1], in [2], in assay [5] and in assay [6] was “inactive” throughout.

Take `Oc1ccc(Cc2ccccc2O)cc1`: the Potency result in assay [1], in [2], in assay [5] and in assay [6] was “inactive” in each case.

As for `CN=C(NC#N)NCCSCc1nc[nH]c1C`, the Potency result in [1], in [2], in assay [5], in assay [6], in [9] and in assay [8] was “inactive” each time. Also, in assay [4], the Potency result was “inactive”. For the same compound, the compound was called inactive in assay [3], in assay [7] and in assay [10].

Turning to `C=C1C[C@]23C[C@@]1(O)CC[C@H]2[C@@]12C=C[C@H](O)[C@@](C)(C(=O)O1)[C@H]2[C@@H]3C(=O)O`, the Potency result in assay [1], in assay [2], in assay [5] and in assay [6] was “inactive” each time.

Consider `CCCCCCCCO`, for which the Potency result in assay [1], in assay [2], in assay [5] and in [6] was “inactive” each time.

For the compound `O=[N+]([O-])c1ccccc1C(F)(F)F`, the Potency entry in assay [1], in assay [2], in assay [5] and in assay [6] was “inactive” each time.

For the compound `C=CC(C)(C)C`, the Potency entry in [1], in [2], in assay [5] and in assay [6] was “inactive” throughout.

Consider `CC(CN1c2ccccc2Sc2ccccc21)N(C)C` (stereo not drawn), for which the Potency is 55.5 µM (active) and inactive in assay [1]; 27.6 µM (active) and 48.6 µM (active) and 26.6 µM (active) in assay [5]. For the same compound, the Potency entry in [2], in [9], in [8] and in assay [4] was “inactive” each time. In addition, the compound was called inactive in [3], in assay [7] and in assay [10].

As to `COc1ccccc1[N+](=O)[O-]`, the Potency entry in [1], in assay [2], in assay [5] and in assay [6] was “inactive” in each case.

In the case of `COc1ccc2cc3[n+](cc2c1OC)CCc1cc2c(cc1-3)OCO2`, the Potency result in assay [2], in assay [5] and in assay [6] was “inactive” in each case.

On to `O=c1n(CCCN2CCN(c3cccc(Cl)c3)CC2)nc2ccccn12`, for which the Potency entry in assay [1], in [2], in assay [5], in assay [9] and in assay [4] was “inactive” in each case. Moreover, the compound was called inactive in assay [3] and in assay [7].

`CN1Cc2c(N)cccc2C(c2ccccc2)C1` (stereo not drawn): the Potency result in assay [1], in [2], in assay [5] and in [4] was “inactive” each time. For the same compound, in assay [3], the compound was called inactive.

With `CCCCCNCCCCC`, the Potency entry in [1], in assay [2], in [5] and in [6] was “inactive” throughout.

Regarding `c1cnc2c(c1)ccc1cccnc12`, the Potency entry in assay [1] and in [2] was “inactive” each time. The results for the Potency in assay [9], in assay [8] and in [4] were 2.98 µM (active), 2.03 µM (active) and 6.68 µM (active), respectively. Also, the compound was called inactive in assay [7] and in [10].

Consider `COc1c2ccoc2cc2oc(=O)ccc12`, for which the Potency entry in assay [1], in assay [2], in assay [5] and in assay [6] was “inactive” throughout.

Take `Cc1cc(CC(=O)O)n(C)c1C(=O)c1ccc(Cl)cc1`: the Potency entry in [1], in assay [2], in assay [5] and in assay [6] was “inactive” each time.

Take `Brc1ccc(Oc2ccc(Br)cc2)cc1`: the Potency result in assay [1], in assay [2], in assay [5] and in assay [6] was “inactive” each time.

Turning to `NC(=O)NC(N)=O`, the Potency result in [1], in assay [2], in assay [5] and in assay [6] was “inactive” in each case.

`CC(=O)OCCC(C)C`: the Potency entry in assay [1], in assay [2], in [5] and in assay [6] was “inactive” throughout.

In the case of `CC1(C)[C@@H](O[C@H]2O[C@H](C(=O)O)[C@@H](O)[C@H](O)[C@H]2O[C@@H]2O[C@H](C(=O)O)[C@@H](O)[C@H](O)[C@H]2O)CC[C@]2(C)[C@H]3C(=O)C=C4[C@@H]5C[C@@](C)(C(=O)O)CC[C@]5(C)CC[C@@]4(C)[C@]3(C)CC[C@@H]12`, the Potency result in [1], in [2] and in assay [6] was “inactive” throughout.

With `CCN(CC)CCNC(=O)c1ccc(N)cc1`, the Potency entry in [1], in [2] and in assay [4] was “inactive” in each case. The outcome in [3] was inactive.

With `CC/C(C)=N/O`, the Potency entry in assay [1], in [2], in [5] and in assay [6] was “inactive” each time.
